Experimental data from PubChem BioAssay AID504727 (Broad Institute, 2011).
Calls of active or inactive are those of the source.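 The calls were made as follows: active = fitted half-maximal concentration AC50 at or below ten times the highest valid tested dose, with signal falling as DNA is displaced (actives reach about 34 µM in these data); inconclusive = flat fit at moderate signal loss, or poor fit quality; inactive = the rest, including signal rising instead of falling.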

Experiment: acridine orange-DNA binding displacement – biochemical, fluorescence polarization, cherry-picked samples, set 2, artefact control for KSHV LANA DNA-binding inhibitor project, dose response (AID 504727);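 as to activity change, negative = DNA displacement: 0% = median of neutral control wells and -100% = mitoxantrone positive control wells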
Conditions: series mostly up to 35 µM; activity change, negative = DNA displacement: at the top concentration

Activity change, negative = DNA displacement, inactive:
Cc1cnc(NC(=O)Cc2c[nH]c3ccccc23)s1 0.01%
O=C(Cn1c2ccccc2c2nc3n(c(=O)c21)CCS3)Nc1ccccc1C(F)(F)F 20.6%
Nc1nc(SCC(=O)N2CCCCC2)[nH]c(=O)c1NC(=O)c1cccs1 0.545%
Cc1cccc(-c2nsc(SCC(=O)Nc3nccs3)n2)c1 3.03%
C=CC1=C(C(=O)O)N2C(=O)[C@@H](NC(=O)/C(=N/OCC(=O)O)c3csc(N)n3)[C@H]2SC1 -1.81%
NC(=S)COc1ccccc1 4.19%
Cc1ccccc1NC(=O)CN1C(=O)N/C(=C\c2cccn2-c2cccc(C(=O)O)c2)C1=O 3.04%
CC(C)Cn1c(N)c(C(=O)CSc2nnc(-c3ccco3)n2C)c(=O)n(C)c1=O 0.267%
O=C(Nc1ccc2c(c1)OCO2)N1CCCc2ccccc21 5.61%
NC(=S)NN=Cc1ccc(-c2ccc(S(=O)(=O)Nc3ncccn3)cc2)o1 -0.734%
O=C(CN1C(=O)NC2(CCCC2)C1=O)Nc1ccccc1-c1ccccc1 7.28%
CCOC(=O)C(C)(C)N(Cc1ccccc1C)S(=O)(=O)c1ccc(Cl)c([N+](=O)[O-])c1 3.3%
CCCc1nnc(NC(=O)CCC(=O)NCc2ccc(OC)cc2)s1 0.474%
NNc1nc2sc3c(c2c(=O)n1C1CCCCC1)CCN(Cc1ccccc1)C3 3.94%
FC(F)(F)c1nnc(-c2ccccc2)nc1N1CCCC1 2.74%
CN(C)S(=O)(=O)c1cccc(N2C(=O)CC3(CCCCC3)CC2=O)c1 3.65%
COC(=O)C1=C(N)OC2=C(C(=O)CCC2)C1c1cccs1 (stereo not drawn) 6.28%
COc1cc(OC)cc(C(=O)NC2CC3CCC(C2)N3C)c1 (stereo not drawn) 0.907%
Cc1cc(Cl)ccc1N1C(=O)CC(NNC(=O)c2cccnc2)C1=O (stereo not drawn) 4.24%
O=C(CSc1cccc2cccnc12)N/N=C/c1ccc(O)cc1 -0.88%
CS(=O)(=O)c1cccc(C(=O)Oc2ccccc2)c1 2.74%
CSCCC(NC(=O)c1ccccc1Cl)C(=O)N1CCCC(C)C1 (stereo not drawn) 2.53%
Cc1cc(S(=O)(=O)NC2CCN(Cc3ccccc3)CC2)c(C)cc1Cl 5.78%
COc1ccccc1CNC(=O)CCS(=O)(=O)c1cccs1 -4.89%
COC(=O)c1ccc(Oc2nc(Nc3ccc(F)cc3)nc(N3CCCC3)n2)cc1 3.15%
Cc1cccnc1NC1(C(F)(F)F)N=C2SCCN2C1=O (stereo not drawn) 4.57%
O=C1NC(=S)S/C1=C\C=C\c1ccc([N+](=O)[O-])o1 6.23%
Clc1ccc(C2=CC(c3ccco3)n3ncnc3N2)cc1 (stereo not drawn) -14.4%

AC50, active:
Nc1ccc2nc3c(=O)[nH]c(=S)[nH]c3nc2c1 3.69 µM
CCN1/C(=C2/SC(=S)N(NC(C)=O)C2=O)Sc2ccc(OC)cc21 18.8 µM
Nc1ccc2c3c(cccc13)C(=O)N(c1ccccc1)C2=O 3.91 µM
O=C(O)CCCCCn1c(SCC(=O)c2ccc(O)c(O)c2)nc2ccsc2c1=O 23.8 µM
CCN(CC)CCCNc1ccc2ncn3c4ccc(O)cc4c(=O)c1c23 6.91 µM
CN(C)/C=C1\C=C2C(=O)c3ccccc3N2C1=O 0.065 µM
O=C(COc1ccccc1Cc1ccccc1)NCCCN1CCOCC1 33.9 µM
O=C1c2ccccc2-c2onc3ccc(NCc4ccco4)c1c23 3.82 µM
Fc1ccc(C2=CC(c3ccc(Br)o3)n3ncnc3N2)cc1 (stereo not drawn) 11.7 µM
O=c1ccc2cc3c4c(c2o1)CCCN4CCC3 15.1 µM
